Measured values taken from publication PMC7862700, “An all-to-all approach to the identification of sequence-specific readers for epigenetic DNA modifications on cytosine”.

Key:
Test in all cases: DAPPL (digital affinity profiling via proximity ligation, sequencing); 10 mM Tris-HCl pH 7.5, 50 mM NaCl, 1 mM DTT, 4% glycerol, room temperature, 30 min; GST-TFs on glutathione beads, 16-mer random dsDNA library, 0.1% formaldehyde crosslink after washing; high values mean tight binding
FEV = molecular target: T1, FEV (Homo sapiens, UniProt Q99581 1-238); conditions: protein: recombinant; tags: N-terminal GST; dsDNA, one strand shown
T1 sequence: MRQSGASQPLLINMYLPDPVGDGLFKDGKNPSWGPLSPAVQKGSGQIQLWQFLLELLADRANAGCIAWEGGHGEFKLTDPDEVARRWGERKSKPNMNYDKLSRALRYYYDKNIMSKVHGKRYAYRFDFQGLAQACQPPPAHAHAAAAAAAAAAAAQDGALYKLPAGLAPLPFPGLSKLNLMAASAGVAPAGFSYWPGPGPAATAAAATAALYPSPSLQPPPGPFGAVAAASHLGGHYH
Outline: (§1)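 The binding signal reported is, for every hexamer, its read frequency for a factor over its read frequency for the tag-only sample. Reads came from pools of yeast-expressed, GST-fused human transcription factors on glutathione beads, barcoded with DNA and mixed with that sample, which were incubated with 200 nmole of a random double-stranded 16-mer DNA library in Tris/NaCl/DTT/glycerol buffer at room temperature for 30 min. After washing, the pools were crosslinked with 0.1% formaldehyde, proximity-ligated with BsaI/T4 ligase for 1 h at 37 °C, PCR-amplified and sequenced on an Illumina NextSeq500.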

ETV5 = ETV5 (Homo sapiens, UniProt P41161 1-510); conditions: protein: recombinant; tags: N-terminal GST; dsDNA, one strand shown
Outline: as §1

HSF1 = HSF1 (Homo sapiens, UniProt Q00613 1-529); conditions: protein: recombinant; tags: N-terminal GST; chain copies: 3; dsDNA, one strand shown
Outline: as §1

SPIC = molecular target: T2, SPIC (Homo sapiens, UniProt Q8N5J4 1-248); conditions: protein: recombinant; tags: N-terminal GST; dsDNA, one strand shown
T2 sequence: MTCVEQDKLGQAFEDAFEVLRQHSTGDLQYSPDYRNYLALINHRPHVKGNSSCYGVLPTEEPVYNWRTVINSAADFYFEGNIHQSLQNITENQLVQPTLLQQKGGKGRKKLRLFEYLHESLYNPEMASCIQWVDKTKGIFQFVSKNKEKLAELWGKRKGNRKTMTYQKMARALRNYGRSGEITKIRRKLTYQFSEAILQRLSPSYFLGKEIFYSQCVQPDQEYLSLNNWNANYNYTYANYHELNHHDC
Outline: as §1

ELF4 = ELF4 (Homo sapiens, UniProt Q99607 1-663); conditions: protein: recombinant; tags: N-terminal GST; dsDNA, one strand shown
Outline: as §1

ELK4 = molecular target: T3, ELK4 (Homo sapiens, UniProt P28324-2 1-405); conditions: protein: recombinant; tags: N-terminal GST; dsDNA, one strand shown
T3 sequence: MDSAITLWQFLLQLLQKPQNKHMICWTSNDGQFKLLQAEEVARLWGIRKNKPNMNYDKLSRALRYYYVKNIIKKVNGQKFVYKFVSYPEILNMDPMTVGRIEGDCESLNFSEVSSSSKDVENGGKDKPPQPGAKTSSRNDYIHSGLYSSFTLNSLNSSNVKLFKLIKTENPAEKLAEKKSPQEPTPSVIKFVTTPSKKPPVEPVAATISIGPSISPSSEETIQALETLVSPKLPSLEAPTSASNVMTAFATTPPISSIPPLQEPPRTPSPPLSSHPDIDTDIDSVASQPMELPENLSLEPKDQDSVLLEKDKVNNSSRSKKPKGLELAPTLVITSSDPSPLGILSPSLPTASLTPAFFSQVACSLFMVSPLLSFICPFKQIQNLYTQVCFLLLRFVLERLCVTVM
Outline: as §1

ETV2 = molecular target: T4, ETV2 (Homo sapiens, UniProt O00321 1-342); conditions: protein: recombinant; tags: N-terminal GST; dsDNA, one strand shown
T4 sequence: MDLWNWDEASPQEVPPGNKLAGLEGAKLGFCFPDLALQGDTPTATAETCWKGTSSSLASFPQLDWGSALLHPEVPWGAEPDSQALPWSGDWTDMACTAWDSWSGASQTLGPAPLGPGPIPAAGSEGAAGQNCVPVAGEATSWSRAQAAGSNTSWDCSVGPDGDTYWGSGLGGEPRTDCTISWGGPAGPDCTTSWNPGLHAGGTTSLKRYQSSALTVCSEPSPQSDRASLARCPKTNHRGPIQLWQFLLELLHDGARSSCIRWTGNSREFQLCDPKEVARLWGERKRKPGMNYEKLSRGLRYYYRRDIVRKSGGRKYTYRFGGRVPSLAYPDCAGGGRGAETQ
Outline: as §1

ELF3 = molecular target: T5, ELF3 (Homo sapiens, UniProt P78545 1-371); conditions: protein: recombinant; tags: N-terminal GST; dsDNA, one strand shown
T5 sequence: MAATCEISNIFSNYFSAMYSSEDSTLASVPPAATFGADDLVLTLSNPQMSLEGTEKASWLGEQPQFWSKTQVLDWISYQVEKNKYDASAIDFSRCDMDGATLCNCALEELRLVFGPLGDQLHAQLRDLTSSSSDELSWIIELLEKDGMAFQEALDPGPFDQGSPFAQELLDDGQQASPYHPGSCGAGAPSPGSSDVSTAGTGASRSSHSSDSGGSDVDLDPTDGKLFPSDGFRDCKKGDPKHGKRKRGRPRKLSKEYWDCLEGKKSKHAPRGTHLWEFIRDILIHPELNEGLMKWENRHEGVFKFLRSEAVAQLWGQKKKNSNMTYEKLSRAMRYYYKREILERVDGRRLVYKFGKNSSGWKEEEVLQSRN
Outline: as §1

CRX = CRX (Homo sapiens, UniProt O43186 1-299); conditions: protein: recombinant; tags: N-terminal GST; dsDNA, one strand shown
Outline: as §1

ETV1 = ETV1 (Homo sapiens, UniProt P50549 1-477); conditions: protein: recombinant; tags: N-terminal GST; dsDNA, one strand shown
Outline: as §1

ERF = molecular target: T6, ERF (Homo sapiens, UniProt P50548 1-548); conditions: protein: recombinant; tags: N-terminal GST; dsDNA, one strand shown
T6 sequence: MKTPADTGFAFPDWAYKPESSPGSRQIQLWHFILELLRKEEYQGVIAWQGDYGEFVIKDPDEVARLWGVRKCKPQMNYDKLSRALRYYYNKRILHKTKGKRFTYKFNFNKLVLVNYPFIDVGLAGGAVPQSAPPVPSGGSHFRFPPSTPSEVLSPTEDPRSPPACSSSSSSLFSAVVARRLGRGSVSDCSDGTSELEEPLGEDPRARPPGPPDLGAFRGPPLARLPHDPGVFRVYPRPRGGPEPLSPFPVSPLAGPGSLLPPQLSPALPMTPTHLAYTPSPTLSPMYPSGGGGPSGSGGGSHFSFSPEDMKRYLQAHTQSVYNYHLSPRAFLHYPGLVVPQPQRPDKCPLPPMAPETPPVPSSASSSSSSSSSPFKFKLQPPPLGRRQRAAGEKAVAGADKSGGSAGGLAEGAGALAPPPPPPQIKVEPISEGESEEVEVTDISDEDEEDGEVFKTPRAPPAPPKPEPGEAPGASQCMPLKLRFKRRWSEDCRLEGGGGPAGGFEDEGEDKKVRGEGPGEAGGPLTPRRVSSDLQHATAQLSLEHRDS
Outline: as §1

ETV3L = molecular target: T7, ETV3L (Homo sapiens, UniProt Q6ZN32 1-361); conditions: protein: recombinant; tags: N-terminal GST; dsDNA, one strand shown
T7 sequence: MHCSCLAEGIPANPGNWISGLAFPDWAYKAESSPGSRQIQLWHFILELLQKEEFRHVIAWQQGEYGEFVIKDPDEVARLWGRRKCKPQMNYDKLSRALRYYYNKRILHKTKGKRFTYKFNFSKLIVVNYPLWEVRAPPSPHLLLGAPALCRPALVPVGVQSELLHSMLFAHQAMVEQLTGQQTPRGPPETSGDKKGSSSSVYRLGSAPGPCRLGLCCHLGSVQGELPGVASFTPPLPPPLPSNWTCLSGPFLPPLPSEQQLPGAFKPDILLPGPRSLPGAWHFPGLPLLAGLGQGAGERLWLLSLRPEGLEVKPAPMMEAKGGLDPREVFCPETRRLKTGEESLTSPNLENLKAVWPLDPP
Outline: as §1

ETS2 = molecular target: T8, ETS2 (Homo sapiens, UniProt P15036 1-469); conditions: protein: recombinant; tags: N-terminal GST; dsDNA, one strand shown
T8 sequence: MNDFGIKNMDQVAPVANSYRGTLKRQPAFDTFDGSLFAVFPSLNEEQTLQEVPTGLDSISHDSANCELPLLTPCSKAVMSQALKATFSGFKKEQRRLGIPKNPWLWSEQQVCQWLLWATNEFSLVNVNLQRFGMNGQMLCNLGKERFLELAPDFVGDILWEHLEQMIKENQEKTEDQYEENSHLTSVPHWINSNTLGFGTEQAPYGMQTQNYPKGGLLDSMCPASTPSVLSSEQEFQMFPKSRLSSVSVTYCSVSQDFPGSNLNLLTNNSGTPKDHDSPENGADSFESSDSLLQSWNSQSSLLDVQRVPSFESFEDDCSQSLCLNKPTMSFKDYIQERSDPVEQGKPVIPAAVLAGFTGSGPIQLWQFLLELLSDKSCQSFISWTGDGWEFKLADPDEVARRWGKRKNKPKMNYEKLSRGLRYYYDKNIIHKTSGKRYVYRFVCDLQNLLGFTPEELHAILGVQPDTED
Outline: as §1

SPDEF = molecular target: T9, SPDEF (Homo sapiens, UniProt O95238 1-335); conditions: protein: recombinant; tags: N-terminal GST; dsDNA, one strand shown
T9 sequence: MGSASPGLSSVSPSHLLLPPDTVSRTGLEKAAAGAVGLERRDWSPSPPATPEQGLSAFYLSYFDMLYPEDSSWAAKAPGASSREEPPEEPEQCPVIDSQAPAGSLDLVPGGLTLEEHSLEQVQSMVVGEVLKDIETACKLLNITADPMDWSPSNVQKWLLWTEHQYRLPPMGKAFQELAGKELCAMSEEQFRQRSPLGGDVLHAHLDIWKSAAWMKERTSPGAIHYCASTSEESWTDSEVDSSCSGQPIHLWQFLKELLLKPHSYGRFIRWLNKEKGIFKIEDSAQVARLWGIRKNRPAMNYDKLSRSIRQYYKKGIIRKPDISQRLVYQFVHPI
Outline: as §1

ETV7 = molecular target: T10, ETV7 (Homo sapiens, UniProt Q9Y603 1-341); conditions: protein: recombinant; tags: N-terminal GST; dsDNA, one strand shown
T10 sequence: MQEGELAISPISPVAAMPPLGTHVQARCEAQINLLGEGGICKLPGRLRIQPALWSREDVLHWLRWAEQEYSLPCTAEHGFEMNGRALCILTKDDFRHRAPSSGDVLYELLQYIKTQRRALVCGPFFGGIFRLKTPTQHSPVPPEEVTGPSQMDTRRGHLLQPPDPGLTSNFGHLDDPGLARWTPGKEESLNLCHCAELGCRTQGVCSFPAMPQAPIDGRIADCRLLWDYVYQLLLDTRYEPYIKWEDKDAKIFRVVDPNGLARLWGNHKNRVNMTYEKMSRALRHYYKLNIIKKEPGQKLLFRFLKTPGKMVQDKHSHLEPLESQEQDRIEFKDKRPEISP
Outline: as §1

ELF5 = molecular target: T11, ELF5 (Homo sapiens, UniProt Q9UKW6-2 1-255); conditions: protein: recombinant; tags: N-terminal GST; dsDNA, one strand shown
T11 sequence: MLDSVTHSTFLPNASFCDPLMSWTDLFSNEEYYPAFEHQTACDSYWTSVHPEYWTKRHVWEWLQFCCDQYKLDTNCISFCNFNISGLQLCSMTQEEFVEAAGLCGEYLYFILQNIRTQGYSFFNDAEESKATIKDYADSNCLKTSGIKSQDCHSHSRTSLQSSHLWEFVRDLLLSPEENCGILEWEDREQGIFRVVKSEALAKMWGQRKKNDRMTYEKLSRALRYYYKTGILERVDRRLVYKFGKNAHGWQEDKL
Outline: as §1

ETV3 = molecular target: T12, ETV3 (Homo sapiens, UniProt P41162-2 1-143); conditions: protein: recombinant; tags: N-terminal GST; dsDNA, one strand shown
T12 sequence: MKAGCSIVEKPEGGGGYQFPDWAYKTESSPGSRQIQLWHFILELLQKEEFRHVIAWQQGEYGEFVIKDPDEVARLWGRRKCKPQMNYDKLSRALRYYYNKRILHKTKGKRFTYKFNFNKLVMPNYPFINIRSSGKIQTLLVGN
Outline: as §1

ETV6 = ETV6 (Homo sapiens, UniProt P41212 1-452); conditions: protein: recombinant; tags: N-terminal GST; dsDNA, one strand shown
Outline: as §1

HSF1, sequence (Q00613 whole entry): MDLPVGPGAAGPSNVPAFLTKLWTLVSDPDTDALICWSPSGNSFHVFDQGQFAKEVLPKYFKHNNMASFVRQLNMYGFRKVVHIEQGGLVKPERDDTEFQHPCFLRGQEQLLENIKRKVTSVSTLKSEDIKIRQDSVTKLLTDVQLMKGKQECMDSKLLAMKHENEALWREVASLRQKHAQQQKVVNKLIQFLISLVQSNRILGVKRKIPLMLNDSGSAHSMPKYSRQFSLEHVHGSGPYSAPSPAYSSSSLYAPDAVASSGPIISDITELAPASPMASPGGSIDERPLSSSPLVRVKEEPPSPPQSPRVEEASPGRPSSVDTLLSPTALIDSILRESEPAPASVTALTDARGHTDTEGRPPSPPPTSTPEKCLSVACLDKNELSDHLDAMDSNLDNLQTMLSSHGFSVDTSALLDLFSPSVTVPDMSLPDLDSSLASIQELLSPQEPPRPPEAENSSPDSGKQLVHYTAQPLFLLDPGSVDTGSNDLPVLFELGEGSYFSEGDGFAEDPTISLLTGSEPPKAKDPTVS
ETV5, sequence (P41161 whole entry): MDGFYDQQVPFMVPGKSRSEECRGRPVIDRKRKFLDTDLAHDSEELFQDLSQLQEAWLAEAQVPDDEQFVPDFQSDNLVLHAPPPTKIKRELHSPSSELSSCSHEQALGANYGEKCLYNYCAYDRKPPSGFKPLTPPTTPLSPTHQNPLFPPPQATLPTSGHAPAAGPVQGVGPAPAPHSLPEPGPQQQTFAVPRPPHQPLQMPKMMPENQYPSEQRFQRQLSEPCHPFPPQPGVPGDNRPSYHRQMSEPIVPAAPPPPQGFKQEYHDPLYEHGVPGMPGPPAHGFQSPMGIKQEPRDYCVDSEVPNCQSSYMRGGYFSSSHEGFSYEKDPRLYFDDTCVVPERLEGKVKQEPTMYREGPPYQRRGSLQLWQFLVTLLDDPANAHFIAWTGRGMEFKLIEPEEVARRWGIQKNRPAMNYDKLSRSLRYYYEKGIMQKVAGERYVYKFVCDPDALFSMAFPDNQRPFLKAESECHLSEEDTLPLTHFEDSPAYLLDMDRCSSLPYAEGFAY
ETV1, sequence (P50549 whole entry): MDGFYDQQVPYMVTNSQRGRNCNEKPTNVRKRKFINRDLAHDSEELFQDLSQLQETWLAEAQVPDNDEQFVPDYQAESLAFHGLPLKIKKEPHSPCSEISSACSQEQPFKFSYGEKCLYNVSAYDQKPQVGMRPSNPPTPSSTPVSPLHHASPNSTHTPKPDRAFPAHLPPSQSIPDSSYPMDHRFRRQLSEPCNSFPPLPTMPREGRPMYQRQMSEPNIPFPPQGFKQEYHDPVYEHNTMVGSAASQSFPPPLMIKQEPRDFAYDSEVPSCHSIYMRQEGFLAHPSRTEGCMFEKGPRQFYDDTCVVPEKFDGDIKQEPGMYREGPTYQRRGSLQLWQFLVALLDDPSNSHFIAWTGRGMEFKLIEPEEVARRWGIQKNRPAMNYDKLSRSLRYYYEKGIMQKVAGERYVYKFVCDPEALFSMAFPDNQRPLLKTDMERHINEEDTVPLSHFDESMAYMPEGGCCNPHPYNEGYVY
CRX, sequence (O43186 whole entry): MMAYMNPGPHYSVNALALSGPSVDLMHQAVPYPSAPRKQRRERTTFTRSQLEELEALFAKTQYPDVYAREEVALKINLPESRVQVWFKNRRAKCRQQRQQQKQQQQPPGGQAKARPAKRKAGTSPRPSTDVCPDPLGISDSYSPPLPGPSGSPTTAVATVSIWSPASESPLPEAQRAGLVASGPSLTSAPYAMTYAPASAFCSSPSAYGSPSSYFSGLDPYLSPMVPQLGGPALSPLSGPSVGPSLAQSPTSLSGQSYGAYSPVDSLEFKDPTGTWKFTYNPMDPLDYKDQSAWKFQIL
ETV6, sequence (P41212 whole entry): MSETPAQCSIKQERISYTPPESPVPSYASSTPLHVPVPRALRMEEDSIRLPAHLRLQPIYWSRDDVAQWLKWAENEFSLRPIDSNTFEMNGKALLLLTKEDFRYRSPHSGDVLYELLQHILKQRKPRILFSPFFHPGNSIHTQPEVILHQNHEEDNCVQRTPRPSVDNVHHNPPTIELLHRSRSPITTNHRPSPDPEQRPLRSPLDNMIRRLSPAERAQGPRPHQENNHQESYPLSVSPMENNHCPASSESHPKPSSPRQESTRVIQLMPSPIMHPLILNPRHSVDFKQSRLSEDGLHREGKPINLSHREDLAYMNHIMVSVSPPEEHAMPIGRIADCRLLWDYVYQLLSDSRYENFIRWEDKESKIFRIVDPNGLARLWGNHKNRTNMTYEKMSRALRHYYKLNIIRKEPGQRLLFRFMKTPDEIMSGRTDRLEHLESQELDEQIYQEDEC
ELF4, sequence (Q99607 whole entry): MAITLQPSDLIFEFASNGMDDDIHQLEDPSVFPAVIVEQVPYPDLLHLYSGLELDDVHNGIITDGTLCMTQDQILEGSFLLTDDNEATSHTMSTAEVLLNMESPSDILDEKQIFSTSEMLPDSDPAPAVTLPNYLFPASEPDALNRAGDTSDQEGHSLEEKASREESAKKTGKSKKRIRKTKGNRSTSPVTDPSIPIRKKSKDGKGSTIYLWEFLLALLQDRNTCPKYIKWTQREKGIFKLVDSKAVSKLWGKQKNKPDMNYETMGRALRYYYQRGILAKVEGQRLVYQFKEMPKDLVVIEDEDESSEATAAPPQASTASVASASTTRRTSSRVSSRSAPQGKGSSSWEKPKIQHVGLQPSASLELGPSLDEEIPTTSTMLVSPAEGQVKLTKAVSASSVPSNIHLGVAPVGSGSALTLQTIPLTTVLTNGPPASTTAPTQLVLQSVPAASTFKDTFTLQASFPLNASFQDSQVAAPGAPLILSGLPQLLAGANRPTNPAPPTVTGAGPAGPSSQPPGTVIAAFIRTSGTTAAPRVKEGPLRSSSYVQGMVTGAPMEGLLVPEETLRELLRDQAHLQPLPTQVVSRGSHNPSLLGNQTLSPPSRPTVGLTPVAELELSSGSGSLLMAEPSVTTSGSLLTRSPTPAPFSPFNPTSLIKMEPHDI

ACTCTT
binding signal (FEV): 1.18 fold enrichment (6-mer frequency, TF over GST control)
binding signal (ETV5): 1.29 fold enrichment (6-mer frequency, TF over GST control)
binding signal (HSF1): 1.12 fold enrichment (6-mer frequency, TF over GST control)
binding signal (SPIC): 1.3 fold enrichment (6-mer frequency, TF over GST control)
binding signal (ELF4): 1.26 fold enrichment (6-mer frequency, TF over GST control)
binding signal (ELK4): 1.35 fold enrichment (6-mer frequency, TF over GST control)
binding signal (ETV2): 1.31 fold enrichment (6-mer frequency, TF over GST control)
binding signal (ELF3): 1.14 fold enrichment (6-mer frequency, TF over GST control)
binding signal (CRX): 1.19 fold enrichment (6-mer frequency, TF over GST control)
binding signal (ETV1): 1.33 fold enrichment (6-mer frequency, TF over GST control)
binding signal (ERF): 1.31 fold enrichment (6-mer frequency, TF over GST control)
binding signal (ETV3L): 1.27 fold enrichment (6-mer frequency, TF over GST control)
binding signal (ETS2): 1.15 fold enrichment (6-mer frequency, TF over GST control)
binding signal (SPDEF): 1.18 fold enrichment (6-mer frequency, TF over GST control)
binding signal (ETV7): 1.29 fold enrichment (6-mer frequency, TF over GST control)
binding signal (ELF5): 1.34 fold enrichment (6-mer frequency, TF over GST control)
binding signal (ETV3): 1.25 fold enrichment (6-mer frequency, TF over GST control)
binding signal (ETV6): 1.25 fold enrichment (6-mer frequency, TF over GST control)
